Test results: PubChem BioAssay AID1619 (SRMLSC, 2009)
Screen size: about 220,000 compounds; about 830 (0.38%) were called active.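 The calls were made as follows: active = compound inhibiting the enzyme by more than half at any dose during confirmatory dose-response retesting; inconclusive = strong single-dose inhibitors picked by rank but not retested; inactive = the rest.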 Not all results are given here. Results with a measured potency or affinity are listed apart.

Target: Leucine aminopeptidase (Plasmodium falciparum (isolate 3D7)) (UniProt Q8IL11)
Sequence (Q8IL11 whole entry, looked up): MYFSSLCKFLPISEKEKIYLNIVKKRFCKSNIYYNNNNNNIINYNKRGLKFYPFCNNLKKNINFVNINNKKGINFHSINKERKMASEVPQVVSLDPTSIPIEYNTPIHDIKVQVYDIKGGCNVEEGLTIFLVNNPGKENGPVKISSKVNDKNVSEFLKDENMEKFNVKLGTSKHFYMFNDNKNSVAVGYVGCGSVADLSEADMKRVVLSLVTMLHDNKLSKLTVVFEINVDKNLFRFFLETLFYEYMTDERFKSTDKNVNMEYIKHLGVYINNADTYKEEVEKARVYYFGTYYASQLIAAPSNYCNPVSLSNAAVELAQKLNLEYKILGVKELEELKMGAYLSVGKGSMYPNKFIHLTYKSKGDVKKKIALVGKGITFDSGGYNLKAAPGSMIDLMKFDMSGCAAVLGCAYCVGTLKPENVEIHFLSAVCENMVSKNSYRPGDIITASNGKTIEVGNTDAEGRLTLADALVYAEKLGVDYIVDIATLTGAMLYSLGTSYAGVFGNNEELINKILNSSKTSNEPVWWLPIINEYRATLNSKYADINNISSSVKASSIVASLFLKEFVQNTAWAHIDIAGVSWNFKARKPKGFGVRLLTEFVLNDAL
Experiment: P. falciparum M17LAP inhibitors, primary screen, biochemical, fluorogenic H-Leu-NHMec substrate, 1536-well (AID 1619);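 also: plate controls were full reaction with DMSO carrier for no effect and no enzyme background for full effect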
Details: recombinant M17LAP, H-Leu-NHMec fluorogenic kinetic assay; at 30 µM; hits give high values

inhibition, inactive:
Cc1onc(-c2ccccc2Cl)c1C(=O)Nc1ccccc1C(=O)NC(C)C 9.44%
COc1cc(C(=O)NC(C)c2cnn(-c3ccccc3C)c2C)cc(OC)c1OC (configuration not stated) 5.89%
COC(=O)c1c(NC(=O)CSc2ncnc3[nH]ncc23)sc2c1CCC2 33%
CN(C)S(=O)(=O)c1cccc(CSc2cccc[n+]2[O-])c1 -1.76%
Cc1ccc2cc(CCNC(=O)C(=O)c3c[nH]c4ccccc34)c(=O)[nH]c2c1 -4.94%
COC(=O)c1cc(Cl)c(NC(=O)c2cc3ccccc3o2)cc1OC -2.34%
O=C(c1ccc(Br)cc1)c1cc(-c2ccccn2)c(N2CCOCC2)s1 5.58%
Cc1csc2c(SCC(=O)NNS(=O)(=O)c3cccc(C(F)(F)F)c3)ncnc12 -12.4%
CC1(OC(=O)C2CCCC2)C(=O)C=C2C=C(c3ccsc3)N(c3ccccc3)C=C2C1=O (configuration not stated) -5.77%
O=C(OCCN1C(=O)c2ccccc2C1=O)c1ccco1 15.3%
CCN1CCN(Cc2ccc(NC(=O)Nc3ccccc3OC)cc2)CC1 -5.76%
CCN1CCN(Cc2ccc(NC(=O)Nc3ccccc3)cc2)CC1 50.7%
COc1ccc(NC(=O)Nc2ccc(C(=O)N3CCOCC3)cc2)c(OC)c1 -5.93%
Cc1ccc(NC(=O)Nc2ccc(C(=O)N3CCOCC3)cc2)cc1 41%
CC(=O)Nc1cccc(C(=O)/C=C/c2ccco2)c1 17.6%
O=C(O)c1ccccc1/C=N/N1CCN(C2c3ccccc3-c3ccccc32)CC1 -1.62%
Brc1ccc(C2=Nn3c(nnc3-c3n[nH]c4c3CCC4)SC2)cc1 6.03%
CCn1c(O)c(N=N)c2ccccc21 12.4%
O=C(N/N=C/c1coc2ccccc2c1=O)c1cc(O)cc(O)c1 29.1%
O=C(N/N=C/c1coc2ccccc2c1=O)c1ccccc1 11.9%
Cc1c(C(=O)N2CCCC2)sc(NC(=O)c2cccc(Cl)c2)c1C#N 18.9%
O=C(COC(=O)c1cccnc1Cl)NCCC1=CCCCC1 3.53%
O=C(CSc1ccccc1C(=O)O)NCc1ccccc1 17.3%
O=C(CSc1ccccc1C(=O)O)NCc1ccco1 16.5%
Cc1ccc(SCC(=O)NCCC2=CCCCC2)cc1 -5.26%
O=C(COC(=O)c1cccnc1SCC(=O)NCc1ccccc1)NCc1ccccc1 5.78%
O=C(CSc1ncccn1)NCc1ccc(F)cc1 2.25%
Cc1cccc2cc(C(c3nnnn3Cc3ccccc3)N3CCN(c4ccccc4)CC3)c(=O)[nH]c12 (configuration not stated) 2.86%
COc1ccc(N2C(=O)CC(SCCc3nc4ccccc4[nH]3)C2=O)cc1 (configuration not stated) 5.58%
CC1=C(C(=O)NCc2ccccc2)C(c2cccs2)n2ncnc2N1 (configuration not stated) -3.95%
O=C(NNC(=S)Nc1ccccc1)Nc1ccccc1 9.53%
N#C/C(=C\c1ccc(N2CCOCC2)o1)C(=O)Nc1ccc(O)cc1 43.7%
COCCNC(=O)/C(C#N)=C/c1ccc(C)o1 23.4%
N#C/C(=C\c1ccc(N2CCOCC2)o1)C(=O)NC1CCCCC1 48.6%
N#C/C(=C\c1ccc(N2CCOCC2)o1)C(=O)NCCc1ccccc1 10.1%
N#C/C(=C/c1ccc(N2CCOCC2)o1)C(=O)Nc1ccccc1 11.7%
N#C/C(=C\c1ccc(N2CCOCC2)o1)C(=O)NCC1CCCO1 (configuration not stated) 51%
CCN1CCN(Cc2ccc(NC(=O)c3cc(NC(=O)C4=NN(c5ccccc5)C(=O)C4)cc(OC)c3)cc2C(F)(F)F)CC1 6.5%
CCn1c(SCC(=O)OCc2ccccc2)nnc1-c1ccco1 4.57%
CCOC(=O)COc1ccccc1/C=C1/NC(=O)NC1=O -4.69%
CCOC(=O)c1c(C)[nH]c(C(=O)OCC(=O)Nc2ccc(OCC)cc2)c1C -8.26%
COc1ccc(C(C)C)cc1S(=O)(=O)n1ccnc1C -18.1%
COC1=Cc2c(ccc3ccc(=O)oc23)OC1(C)C -5.99%
CCC(Sc1nc(-c2ccccc2)cc(=O)[nH]1)C(=O)O (configuration not stated) 10%
CC(Sc1nc(-c2ccccc2)cc(=O)[nH]1)C(=O)O (configuration not stated) 22.4%
COc1cccc(CNC(=O)CN2C(=O)CSc3ccc(S(=O)(=O)N4CCCC4)cc32)c1 1.2%
COc1ccc(C(=O)NCC(=O)OCC(=O)Nc2c(C)n(C)n(-c3ccccc3)c2=O)cc1 5.29%
c1ccc(COc2ccccc2CNc2nn[nH]n2)cc1 6.74%
COc1ccc(CNc2nn[nH]n2)cc1OC 26.5%
COc1ccc(/C=N/NC(=S)N[C@H]2CC3CCC2C3)cc1 (some centres not stated) 3.46%
COc1ccc(C(=O)Nc2nc3cc(OC)c(OC)cc3c(=O)[nH]2)cc1 0.22%
CC1CCC2(CC1)NC(=O)N(CC(=O)N1CCN(S(=O)(=O)c3ccccc3)CC1)C2=O (configuration not stated) 5.42%
CS(=O)(=O)CCC(C(=O)N1CCOCC1)N1C(=O)c2cc(Cl)c(Cl)cc2C1=O (configuration not stated) 6.46%
COc1cccc(Nc2ncnc3ccccc23)c1 13.6%
Cc1cccc(Nc2ncnc3ccccc23)c1 19.2%
Cc1cccc(Nc2ncnc3ccc(Br)cc23)c1 5.43%
COc1cccc(Nc2ncnc3c2cnn3C)c1 16.4%
CCN1C(=O)/C(=C\c2nc3ccccc3c(=O)n2-c2ccccc2)c2ccccc21 -3.98%
CCOC(=O)c1cnc2c(C)c(Cl)ccc2c1Nc1ccc(S(=O)(=O)Nc2ncccn2)cc1 -6.24%
CC(=O)NC(O)C(=O)c1ccco1 (configuration not stated) 3.51%
C=CCn1c(SCC(=O)Nc2c(C)cccc2C)nnc1-c1ccncc1 -1.77%
COc1ccc(C(=O)COC(=O)C2CCC(=O)N2)cc1 (configuration not stated) -3.64%
